Shiga inhibitor = inhibitors of Shiga toxin in Vero cells. Vero cells, Shiga toxin protein synthesis inhibition reporter. inhibition, % at 38.7 µM. actives 9.2% (n = 290,000). AID 2315; in the data active = inhibition mostly above about 28%, no sharp cut-off; inactive = mostly below about 43%; note: 0% is about no effect
Lassa entry inh = blocks Lassa virus binding to or entry into cells | Lassa virus pseudotype entry inhibition, cell reporter | Potency, µM (series often up to 37.9 µM), for the others: top-dose activity change, negative = inhibition, actives largely listed as inhibitors | actives 1.2% (n = 300,000) | AID 540256; calls by dose curve; tested in HEK293 cells; note: potency is the fitted concentration of half-maximal effect; % is set by controls: 0 for no effect and ±100 for the full control effect; nearly all actives have a fitted effect of over 50% in size
Pf growth 96h = P. falciparum growth inhibition at 96 hour, primary screen for plastid delayed-death inhibitors; P. falciparum luciferase reporter growth, 96 h; Potency, µM (top dose mostly 28.7 µM), without a hit: at the top dose activity change, negative = inhibition, hits mostly inhibitors; actives 6.9% (n = 320,000); AID 504834; note: potency is the fitted concentration of half-maximal effect; % is set by controls: 0 for no effect and ±100 for the full control effect
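Two-generation exposure (96 h) targets delayed-death phenotype. Reporter parasites carrying integrated firefly luciferase, in red cells at 2% hematocrit and 0.05% parasitemia final, kept at 37 C, 5% CO2; luminescence loss indicates inhibition.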
Pf growth 48h = P. falciparum growth inhibition at 48 hours (one generation). P. falciparum luciferase growth in erythrocytes, 48 h. Potency, µM (top dose mostly 28.7 µM), for inactives: top-dose activity change, negative = inhibition, actives largely listed as inhibitors. actives 5.9% (n = 310,000). AID 504832; note: potency is the fitted concentration of half-maximal effect; % is set by controls: 0 for no effect and ±100 for the full control effect
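Parasite viability was followed by luminescence of a genomically integrated firefly luciferase. Cultures held 0.1% parasitemia at 2% hematocrit (final), incubated under 5% CO2 at 37 C.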
MARV entry inh = Marburg virus entry inhibition | Potency, µM (series often up to 37.8 µM), for the others: at the top dose activity change, negative = inhibition, usual class: inhibitors | Marburg virus pseudotyped entry inhibition, cell reporter | actives 1.8% (n = 300,000); calls by dose curve; tested in HEK293 cells; note: potency is the fitted concentration of half-maximal effect; % is set by controls: 0 for no effect and ±100 for the full control effect
Cycloheximide cs = affects cycloheximide protein synthesis inhibition readout, counter-screen; cell reporter, cycloheximide protein synthesis inhibition counterscreen; max response, %; actives 12% (n = 300,000); in the data active = max response mostly above about 13%, no sharp cut-off; inactive = mostly below about 14%; note: read at 38.3 µM for the half of the compounds with a filed dose; 0% is about no effect
Active calls of the source: *; ? = inconclusive; . = no result given; + = active, no number; [ ] = dose if it differs, or a comment. Most compounds without a hit are left out; they make up all but 19% or so of the library. Unless noted, calls come from the whole dose curve; as a rule, active = well fitted inhibition curve with a large enough effect; inconclusive = small, poorly fitted or top-dose-only effect, or another doubt; inactive = no such curve, though single readings can be large or run the other way.

SMILES | Shiga inhibitor | Lassa entry inh | Pf growth 96h | Pf growth 48h | MARV entry inh | Cycloheximide cs
CCOc1ccc2nc(N3CCCC(C(=O)NCCCN4C(C)CCCC4C)C3)sc2c1 (stereo not drawn) | 54.1* | 16.3%[46.1 µM] | ? | -19.3% | ? | 16.6*
Cc1ccc(CNC(=O)c2ccc3nc(SCc4ccc(F)cc4)[nH]c3c2)cc1 | . | . | . | . | -5.8%[46.1 µM] | .
CCc1ccc(N=C2N=C(N)c3ccccc32)cc1 | 54.2* | 13.4% | 78.1% | . | ? | 31.8*
CSc1nsc(SCc2cnc(C)nc2N)n1 | 7.4 | -0.1% | . | 20.2% | 6.3% | 16.1
C=CCc1cccc(/C=C/c2cc(=O)c3ccccc3[nH]2)c1O | 65.3* | ? | 0.0% | 0.131µM* | ? | 25.3*
CC(=O)Nc1ccc(N/C(C)=C/C(=O)c2cccnc2)cc1 | -10.2 | 18.3% | 64.9% | 16.5% | -1.6% | -6.8
COc1cc(C2C=C(c3cccs3)Nc3ncnn32)cc(OC)c1OC (stereo not drawn) | 27.7 | -13.4% | -13.9% | ? | ? | -3.0
Cc1cccc(NC(=O)CN2C(=O)N/C(=C\c3ccccc3OCc3ccc(C(=O)O)cc3)C2=O)c1 | -13.1 | ? | 13.8% | -16.6% | 15.5% | -1.0
OCCNCc1cccc2ccccc12 | -8.5 | -0.7% | -27.9% | 24.1% | 13.7%[46.1 µM] | 3.2
Nc1nc2c(cnn2CCc2ccccc2)c2nc(-c3ccco3)nn12 | . | ? | . | . | -3.8% | .
Cc1ccc(SCc2cc(=O)c3c(=O)n(-c4ccccc4)[nH]c3[nH]2)cc1 | -4.5 | 17.6% | 9.28µM* | 2.8%[5.75 µM] | ? | 2.7
CNC(=O)c1ccc(=O)n(Cc2cccc(C(F)(F)F)c2)c1 | -5.6 | 4.6%[46.1 µM] | 2.3% | 2.94µM* | 6.2%[46.1 µM] | -4.8
O=[N+]([O-])c1cc(Cl)ccc1-c1nc(-c2ccncc2)no1 | 42.2* | 0.3% | -25.3% | ? | 28.0%[46.1 µM] | 19.5
CCN(CC)c1ccc(/C=N/Nc2nc3ccccc3[nH]2)cc1 | 109.9* | 8.2µM* | 2.62µM* | 1.85µM* | 8.2µM* | 37.4*
COc1cccc(C2NC(=O)NC(C)=C2C(=O)Nc2ccc(C)cc2)c1 (stereo not drawn) | -5.0 | . | 15.6% | ? | . | 7.2
COC(=O)C1=CN(C(C)C)C=C(C(=O)OC)C1c1cccc(OC)c1 | -16.6 | -20.1% | 121.8% | ? | -10.8% | -2.1
Cc1nc(N/N=C\c2ccc3c(c2)OCO3)sc1C | . | 5.8%[46.1 µM] | -1.3% | -62.1% | 20.9%[46.1 µM] | 28.8*
COc1ccccc1OCCC(=O)Nc1cccc(S(=O)(=O)N2CCOCC2)c1 | . | . | ? | -14.0% | . | .
O=S(=O)(NCc1csc(-c2cccs2)n1)c1ccc(Cl)cc1 | -19.8 | . | 7.3% | 0.9% | . | -2.7
CC(C)[C@H](NC(=O)c1ccccc1Br)C(=O)OCc1nc2ccsc2c(=O)[nH]1 | . | 1.2% | 14.5% | 11.7% | -10.8%[46.1 µM] | .
CCOc1ccc(S(=O)(=O)/N=C(/c2ccccc2)N(C)C)cc1 | 13.4 | . | ? | -3.8% | . | -5.1
Cc1ccc(CCNC(=O)c2cccc(N3CCCC3=O)c2)cc1 | 66.0* | . | -9.2% | 36.7% | . | 21.6
COc1ccc(CCC(=O)N/N=C/c2ccc3c(c2)OCO3)cc1 | . | 0.1µM* | . | . | 8.4% | .
Cc1ccc(-c2csc(NC(=O)CSc3nnc4c(n3)[nH]c3ccccc34)n2)cc1 | -9.5 | 3.16µM* | -18.8% | ? | ? | -4.0
CCCOc1ccc(-c2nonc2NC(=O)c2ccco2)cc1OCCC | . | -4.2%[46.1 µM] | . | . | -1.6%[46.1 µM] | .
SMILES | Shiga inhibitor | Lassa entry inh | Pf growth 96h | Pf growth 48h | MARV entry inh | Cycloheximide cs
C#CCOCCOCCOCCNc1nc(N2CCN(C(=O)CCCCCCCCCCNC(=O)[C@@H](CCSC)n3cc(CCO)nn3)CC2)nc(N2CCN(C(=O)CCCCCCCCCCNC(=O)[C@H]([C@@H](C)CC)n3cc(CCCCN=C(N)N)nn3)CC2)n1 | . | . | 0.415µM* | 1.65µM* | . | .
Cc1cc(/C=C2/SC(=S)N(c3ccc([N+](=O)[O-])cc3)C2=O)c(C)n1-c1cccnc1 | -2.2 | -19.2% | 16.4% | 13.1µM* | -25.6% | -1.9
COc1cc(-c2noc(CSc3nc(-c4ccccc4)cc(=O)[nH]3)n2)cc(OC)c1OC | . | 14.3%[46.1 µM] | . | . | . | .
Cc1ccc(/C=C2\SC(=S)N(CCCC(=O)NC3CCCC3)C2=O)cc1 | 40.4 | 1.12µM* | ? | -18.9% | ? | -6.8
COc1cccc(-c2cc3nc(-c4ccccc4)cc(N4CCCC(O)C4)n3n2)c1 (stereo not drawn) | -8.6 | . | 7.8% | 11.7µM* | . | 0.8
COc1ccc(CN(C)C(c2ccccc2)c2nnnn2-c2ccccc2C)c(OC)c1C (stereo not drawn) | -2.3 | ? | -12.9% | ? | ? | -3.0
CCCn1c(C)nc2cc(Cl)c(N3CCN(c4nc(-c5ccc(C)cc5)cs4)CC3)cc21 | 2.7 | . | 5.22µM* | 8.28µM* | . | -2.1
CC(/C=C/c1ccccc1)=N/NC(=O)c1nc2nc(C)cc(C)n2n1 | 29.0 | . | 57.9% | 29.2% | . | 1.3
O=C(N/N=C/C(Cl)=C\c1ccccc1)c1ccco1 | 112.6* | ? | 3.7µM* | 1.85µM* | ? | 48.4*
COc1ccc(S(=O)(=O)N2CCC(NC(=O)C3CCCCC3)CC2)cc1 | 5.4 | . | 19.1% | 15.9% | 2.5%[46.1 µM] | 1.0
Cn1nnnc1Sc1ncnc2scc(-c3ccccc3Cl)c12 | . | . | 1.65µM* | 11.7µM* | . | .
Cc1cccc(-n2nnc(C(=O)NCc3ccco3)c2N)c1 | 38.0* | 16.7% | 14.5% | 36.0% | ? | 20.9*
CCN(CC(=O)Nc1ccc2c(c1)OCCO2)C(=O)c1cccc(S(=O)(=O)N2CCOCC2)c1 | 11.1 | 6.4% | ? | 10.4% | 9.4% | -4.4
COc1ccc(N=C2C(=Nc3ccc(OC)cc3)N(c3ccccc3)C(=S)N2C(=O)c2ccc(Cl)cc2)cc1 | 63.2* | 1.7% | ? | ? | 3.1% | 42.6*
OC[C@H](S)CS | . | . | 0.601µM* | 1.51µM* | . | .
O=C(CCc1c[nH]c2ccccc12)N/N=C/c1ccc2c(c1)OCO2 | -3.1 | ? | 0.0% | 13.8% | ? | 13.6
COc1ccc(Cl)cc1NC(=S)N(Cc1cccnc1)Cc1ccco1 | 21.5 | ? | -8.3% | 10.4µM* | ? | 1.4
Cc1cc(Oc2cc(NN3CCCCC3)c([N+](=O)[O-])cc2[N+](=O)[O-])c(C(=O)c2ccccc2)cc1Cl | 9.5 | . | 8.28µM* | ? | . | -2.5
NNC(=O)c1sccc1OCc1ccc(F)cc1 | -4.2 | 3.0% | ? | ? | 25.6%[46.1 µM] | -1.9
CCOC(=O)c1ccc(-n2nc(C)cc2C)cc1 | + | . | 67.1% | 34.2% | . | 15.3*
CC(C)CN(C(=O)CSc1nnc2ccccn12)C1CCS(=O)(=O)C1 (stereo not drawn) | . | . | -10.2% | -7.2% | . | .
CSCCC(=O)N(C)CC1CCN(CCc2cccc(C(F)(F)F)c2)CC1 | -4.6 | . | 4.15µM* | 8.2% | . | -1.6
Cc1[nH]c2ccccc2c1C(=O)C(=O)N1CCCc2ccccc21 | 63.7* | -13.1% | 10.4µM* | ? | ? | 50.1*

Source: PubChem BioAssay
